Screening results as filed in PubChem.
TRb-SRC2 inh = qHTS for Inhibitors of the Interaction of Thyroid Hormone Receptor and Steroid Receptor Coregulator 2; AID 1469, 2008; TRbeta-SRC2 peptide binding, fluorescence polarization; receptor liganded with 1 µM T3; 0.065% of 280,000 active; Potency, µM (doses to about 106 µM), hits mostly inhibitors; Thyroid hormone receptor beta (Homo sapiens), P10828; note: nearly all actives have a fitted effect of over 50% in size
Target sequence (P10828 whole entry, looked up): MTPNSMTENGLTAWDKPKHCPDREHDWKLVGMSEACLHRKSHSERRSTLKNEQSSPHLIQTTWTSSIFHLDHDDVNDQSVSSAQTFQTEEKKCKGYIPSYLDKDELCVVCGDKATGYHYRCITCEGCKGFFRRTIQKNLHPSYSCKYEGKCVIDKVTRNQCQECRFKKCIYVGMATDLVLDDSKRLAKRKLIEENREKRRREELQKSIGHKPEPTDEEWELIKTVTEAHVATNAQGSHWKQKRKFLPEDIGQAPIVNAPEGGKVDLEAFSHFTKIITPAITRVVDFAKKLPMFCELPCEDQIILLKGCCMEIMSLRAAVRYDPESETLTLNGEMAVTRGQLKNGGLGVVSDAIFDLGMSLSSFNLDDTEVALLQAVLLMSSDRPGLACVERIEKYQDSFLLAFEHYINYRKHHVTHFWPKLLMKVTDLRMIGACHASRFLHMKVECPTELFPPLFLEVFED
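Each compound concentration gave % activity, normalized to unbound and bound Texas Red SRC2 controls, from polarization read after 5 hr ambient incubation with T3-loaded human TRb LBD.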
Tau ThT inhib = qHTS for Inhibitors of Tau Fibril Formation, Thioflavin T Binding. Microtubule-associated protein tau (Homo sapiens), P10636. recombinant tau K18 P301L, heparin-induced fibrillization, ThT fluorescence. Potency, µM (top dose mostly 57.4 µM), actives largely listed as inhibitors. 2.1% of 270,000 active; note: nearly all actives have a fitted effect of over 55% in size
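Aggregation was driven by heparin (20 uM final) acting on recombinant tau […] bearing P301L in 100 mM sodium acetate pH 7; fibrils were detected with Thioflavin T.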
Tau fluor counter = Counterscreen qHTS for Inhibitors of Tau Fibril Formation, Fluorescence Polarization; 0.93% of 280,000 active; AID 1463, 2008; tau K18 P301L Alexa594 fluorescence, heparin fibrillization; Potency, µM (titrated, usually from 57.7 µM); note: nearly all actives have a fitted effect of over 55% in size
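Human tau K18 P301L (15 uM unlabeled, 0.24 uM Alexa 594-labeled) in 100 mM sodium acetate pH 7 with 20 uM heparin, 6 hr at 37 C. ThT 30 uM added, 1 hr ambient; Alexa 594 FP and total fluorescence read at 555/632 nm.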
TR SRC2 fluor cs = Total Fluorescence Counterscreen for Inhibitors of the Interaction of Thyroid Hormone Receptor and Steroid Receptor Coregulator 2. TRb/SRC2 Texas Red total fluorescence interference. Potency, µM (highest dose often 106 µM). 0.29% of 280,000 active. AID 1479, 2009; active = well fitted curve in either direction with a large enough effect; inconclusive = small, poorly fitted or top-dose-only effect
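Human TRβ ligand-binding domain (0.6 uM) and Texas Red SRC2 peptide (20 nM) in Tris buffer with 1 uM T3 and 5% DMSO were incubated with pinned compound for 5 hr at ambient temperature. Total fluorescence was computed as S + 2P (555/632 nm).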
Tau fibril FP = qHTS for Inhibitors of Tau Fibril Formation, Fluorescence Polarization; 0.39% of 280,000 active; Potency, µM (titrated, usually from 57.7 µM), usual class: inhibitors; K18 P301L tau heparin fibrillization, Alexa594 FP, 6 h; note: nearly all actives have a fitted effect of over 55% in size
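Human K18 P301L fragment (15 uM unlabeled plus 0.24 uM Alexa 594-labeled) in 100 mM sodium acetate pH 7 with compound, aggregation induced by 20 uM heparin for 6 hr at 37 C. ThT (30 uM) added for 1 hr, then Alexa 594 FP read.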
Of the large screens only hits and unclear results are named; the others gave an inactive call; [ ] = remark or other dose. The list is not random: actives were taken first. Their share in the collection is about 3%. Unless noted, calls come from the whole dose curve; as a rule, active = well fitted curve in the direction sought with a large enough effect; inconclusive = small, poorly fitted or top-dose-only effect, or another doubt; inactive = no such curve, though single readings can be large; an effect the other way counts as inactive or inconclusive.

CC1=NN(c2cccc(C(=O)O)c2)C(=O)/C1=C\C=C\c1ccco1	Tau ThT inhib 14µM, Tau fluor counter inconclusive, Tau fibril FP inconclusive
Cc1ccc(C)c(NC(=O)N2CCN3CCCCC3C2)c1 (configuration not stated)	none
Cc1ccc(C2=NOC(=O)/C2=C\C=C\c2ccccc2)cc1	Tau ThT inhib 13µM, Tau fluor counter inconclusive, Tau fibril FP 14µM
CCOc1ccc(NC(=O)c2cc(Cl)nc3ccccc23)cc1	none
Cc1ccc2nc(SCC(=O)Nc3ccc(F)cc3F)[nH]c2c1	none
CCOC(=O)C1=C(C)N[C@@]2(O)c3ccccc3C(=O)[C@@]12O	Tau ThT inhib 3.5µM, Tau fibril FP inconclusive
CCNc1nc(NCC)nc(N/N=C/c2ccc([N+](=O)[O-])o2)n1	Tau ThT inhib inconclusive
COc1cccc(NC(=O)Cn2c(=O)n(Cc3ccc4c(c3)OCO4)c(=O)c3oc4ccccc4c32)c1	Tau ThT inhib inconclusive, Tau fluor counter inconclusive, Tau fibril FP 28µM
COc1ccccc1C(=O)/C=C/c1ccc(N2CCCCC2)c([N+](=O)[O-])c1	Tau ThT inhib 4µM, Tau fluor counter inconclusive
CCCCn1c(/C=N/Nc2nc3ccccc3[nH]2)nc2ccccc21	Tau ThT inhib inconclusive, Tau fluor counter inconclusive
CCOC(=O)c1c(C)[nH]c(C2=NNC(=Nc3ccc(OCC)cc3)SC2)c1C	Tau ThT inhib 14µM, Tau fluor counter inconclusive, Tau fibril FP inconclusive
COc1ccc2nc(N3C(=O)/C(=C/c4ccc(Cl)cc4)NC3=S)sc2c1	Tau ThT inhib 1.1µM
Cc1nc(NC(=O)c2ccccc2)sc1-c1csc(Nc2ccc(Cl)cc2)n1	Tau ThT inhib 5.01µM, Tau fluor counter 8.91µM[quencher]
CCn1c2ccccc2c2cc(NC(=O)COC(=O)c3cccc(S(=O)(=O)NC)c3)ccc21	Tau ThT inhib inconclusive, Tau fluor counter 10µM[quencher]
COC(=O)C1=NN(c2ccc(OC)cc2)C2C(=O)N(c3ccccc3OC)C(=O)C12 (configuration not stated)	none (no result: Tau ThT inhib)
COc1ccc(-c2[nH]c(-c3ccc(C)cc3)nc2SCC(=O)NCC2CCCO2)cc1 (configuration not stated)	Tau ThT inhib inconclusive, Tau fluor counter inconclusive, Tau fibril FP inconclusive
COc1cccc(C(=O)Nc2ccc3nc(N4CCN(c5ncccn5)CC4)cc(C)c3c2)c1OC	Tau ThT inhib 8.9µM
O=C(CSc1nnnn1C1CCCC1)N1CCN(C(=O)c2ccco2)CC1	none
O=[N+]([O-])c1cc(Cl)cc(/C=N\Nc2ccccn2)c1O	Tau ThT inhib 8.91µM, Tau fluor counter 17.8µM[quencher]
CCOc1ccccc1NC(=O)C(OC(=O)c1ccc(CC)cc1)c1ccccc1 (configuration not stated)	none
Cc1cc(/C=C2\SC(=S)NC2=O)c(C)n1-c1ccc(O)cc1	Tau ThT inhib 7.9µM, Tau fluor counter 22µM[quencher]
O=[N+]([O-])c1ccc(/C=N/Nc2ccc3ccccc3c2)o1	Tau ThT inhib 3.16µM, Tau fluor counter 3.55µM[quencher], Tau fibril FP inconclusive
Cc1nc(NC(=O)c2ccco2)sc1-c1csc(Nc2ccc(Cl)cc2)n1	Tau ThT inhib 7.08µM, Tau fluor counter inconclusive
O=C(CN1C(=O)COc2ccc(Cl)cc21)Nc1cccc(C(=O)O)c1	none
O=C(O)c1ccc(-c2nc(-c3ccccc3)c(-c3cccs3)[nH]2)cc1	Tau fibril FP inconclusive (no result: Tau ThT inhib)
CC1(C)CC(=O)C(CC2CCCCC2=O)C(=O)C1 (configuration not stated)	none
Cc1cc(C(=O)N/N=C/c2ccc([N+](=O)[O-])s2)n[nH]1	Tau ThT inhib inconclusive
CO/N=C1/[C@H]2O[C@@H]2[C@@H](O)[C@H]2[C@H]1CCn1c(=O)n(-c3ccccc3)c(=O)n12	none
COc1ccc(-c2noc(CN(C(=O)c3ccc(C)cc3C)C(C)C)n2)cc1	Tau ThT inhib inconclusive
CCOC(=O)C1CCC(CN(Cc2c(Cl)cccc2Cl)S(=O)(=O)c2ccc(Cl)cc2)CC1 (configuration not stated)	none
COc1ccc(-c2[nH]c(-c3ccc(Cl)cc3)nc2SCC(=O)NCC2CCCO2)cc1 (configuration not stated)	Tau ThT inhib inconclusive, Tau fluor counter 13µM[quencher]
